Screening results (PubChem BioAssay)
The list is not random: actives were taken first. Their share in the collection is about 22%.
CYP2C9 act = human CYP2C9 activators, primary screen, biochemical, luminescence. AID 1024, 2008. recombinant CYP2C9, luciferin-H conversion; hits give high values; factor 1 = untreated enzyme, 0 = blocked. 96,000 compounds, 1.4% hits. activation factor at 5 µM. Cytochrome P450 2C9 (Homo sapiens), P11712;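 active = activation factor of 2 or more for CYP2C9 at a 5 µM dose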;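 also: 0 = sulfaphenazole-blocked wells and 1 = vehicle-only wells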
Target sequence (P11712 whole entry, looked up): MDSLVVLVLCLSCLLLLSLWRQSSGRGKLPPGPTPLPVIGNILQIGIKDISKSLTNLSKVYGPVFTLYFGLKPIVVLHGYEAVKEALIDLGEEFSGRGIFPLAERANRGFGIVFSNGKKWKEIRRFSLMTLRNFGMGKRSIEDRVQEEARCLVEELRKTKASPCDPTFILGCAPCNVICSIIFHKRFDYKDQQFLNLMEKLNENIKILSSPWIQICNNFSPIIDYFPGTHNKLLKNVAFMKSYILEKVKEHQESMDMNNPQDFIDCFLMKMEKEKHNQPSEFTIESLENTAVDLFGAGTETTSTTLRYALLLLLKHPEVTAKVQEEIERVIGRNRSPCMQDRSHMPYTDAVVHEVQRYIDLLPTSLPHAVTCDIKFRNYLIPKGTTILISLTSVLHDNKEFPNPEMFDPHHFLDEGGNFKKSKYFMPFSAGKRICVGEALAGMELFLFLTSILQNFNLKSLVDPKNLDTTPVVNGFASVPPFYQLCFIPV
CYP2C19 inh = blockers of cytochrome P450 2C19 activity – biochemical, luminescence, ADME assay, primary screen. P33261. CYP2C19 Supersomes, luciferin-H EGE luminescence, 30 min. inhibition, % at 5 µM. 96,000 compounds, 21% hits. AID 778, 2007;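 active = CYP2C19 inhibition above a set limit at 5 µM in the primary screen, cut at about 50% in these data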;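 also: plate controls were negative control wells for no effect and 2.5 mM tranylcypromine positive control for full effect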
Measles CPE = compounds protecting cells from measles virus cytopathic effect, primary screen, measles RdRp inhibitor project, single point, MLSMR library, absorbance; Measles virus-infected cells, CPE protection; protection (pct of control), % at 4 µM; 140,000 compounds, 1.5% hits; AID 841, 2007; in the data active = protection mostly above about 24%, no sharp cut-off; inactive = mostly below about 26%
CYP2C19 activ = human CYP2C19 activators, primary screen, biochemical, luminescence; Cytochrome P450 2C19 (Homo sapiens), P33261; recombinant CYP2C19, luciferin-H EGE luminescence; hits give high values; 0 = fully inhibited enzyme, 1 = untreated enzyme; activation factor at 5 µM; 96,000 tested, under 10 active; AID 1025, 2008;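 active = activation factor of at least 2 at 5 µM in the primary screen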;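 also: 0 = wells with 2.5 mM tranylcypromine and 1 = vehicle-only wells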
CYP2C9 inhib = blockers of cytochrome P450 2C9 activity – biochemical, luminescence, ADME assay, primary screen | P11712 | CYP2C9 Supersomes, luciferin-H conversion | inhibition, % at 5 µM | 96,000 compounds, 20% hits;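 active = blocking of liver enzyme CYP2C9 beyond about 50% at 5 µM, limit read from the data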
* hit, by the source's call.

`Cc1cc(NC(=O)CS(=O)(=O)c2cn(Cc3ccc(F)cc3)c3ccccc23)no1` gave CYP2C9 act 0.5, CYP2C19 inh 18, Measles CPE 11, CYP2C19 activ 0.8 and CYP2C9 inhib 48.
For O=C(Nc1ccc(Cl)cc1)c1cccnc1N1CCCCC1 the results were CYP2C9 act 0.2, CYP2C19 inh 79*, Measles CPE 3, CYP2C19 activ 0.2 and CYP2C9 inhib 78*.
`Oc1c(C(c2cccs2)N2CCC3(CC2)OCCO3)sc2ncnn12` (configuration not stated) gave CYP2C9 act 0.4, CYP2C19 inh 87*, Measles CPE 18, CYP2C19 activ 0.1 and CYP2C9 inhib 58*.
Fc1ccc(-c2nnc(NC3=NCCCCC3)o2)cc1 was read as CYP2C9 act 0.7, CYP2C19 inh 56*, Measles CPE 13, CYP2C19 activ 0.4 and CYP2C9 inhib 28.
For Cc1cc(C)c(S(=O)(=O)n2ccc(-c3ccc(OCCN(C)c4ccccn4)cc3)n2)c(C)c1 the results were CYP2C9 act 0.4, CYP2C19 inh 14, Measles CPE 4, CYP2C19 activ 0.9 and CYP2C9 inhib 57*.
O=C1CC(c2ccc(F)cc2)C2=C(CCCC2=O)N1 (configuration not stated) was read as CYP2C9 act 1.1, CYP2C19 inh -4, Measles CPE 1, CYP2C19 activ 1 and CYP2C9 inhib -11.
`CCOc1ccccc1-c1nc(-c2ccc(NC(=O)Cc3ccccc3OC)cc2)no1` gave CYP2C9 act 2*, CYP2C19 inh 52*, Measles CPE 7, CYP2C19 activ 0.5 and CYP2C9 inhib -104.
Screening C=CCn1c(SCC(=O)NCc2ccco2)nc2sc3c(c2c1=O)CCC3 returned CYP2C9 act 0.7, CYP2C19 inh -2, Measles CPE 18, CYP2C19 activ 1 and CYP2C9 inhib 27.
`C=CCN1C(c2ccccc2)=CS/C1=C(/C#N)c1nnc(N2CCOCC2)n1-c1ccccc1` gave Measles CPE 52*.
Cc1cccc(-n2c(-c3csc4ccccc34)n[nH]c2=S)c1 was read as Measles CPE 6.
Cc1ccc(NC(=O)c2ccc([N+](=O)[O-])cc2Cl)nc1 was read as Measles CPE 8.
`CC(C)c1c(O)nc(SCc2ccccc2)[nH]c1=O` gave CYP2C9 act 0.5, CYP2C19 inh 5, Measles CPE 3, CYP2C19 activ 0.9 and CYP2C9 inhib 52*.
Cc1nn(Cc2ccccc2Cl)c(C)c1C(=O)NC1=NCCS1 was read as CYP2C9 act 0.6, CYP2C19 inh 66*, Measles CPE 11, CYP2C19 activ 0.3 and CYP2C9 inhib 42.
`COc1nn(-c2nc(-c3ccccc3)cc(C(F)(F)F)n2)cc1[N+](=O)[O-]` gave Measles CPE 12.
Screening COc1ccc(CCNC(=O)NC23CC4CC(CC(C4)C2)C3)cc1 returned CYP2C9 act 0.8, CYP2C19 inh 53*, Measles CPE 4, CYP2C19 activ 0.5 and CYP2C9 inhib 23.
Screening CCOC(=O)Cc1nnc(NC(=O)CSc2ccccc2)s1 returned CYP2C9 act 0.8, CYP2C19 inh -10, Measles CPE 10, CYP2C19 activ 1.1 and CYP2C9 inhib 17.
Cc1ccc(C(=O)Nc2cccc(C(=O)NCc3ccccc3)c2)o1 was read as CYP2C9 act 0.1, CYP2C19 inh 52*, Measles CPE 3, CYP2C19 activ 0.5 and CYP2C9 inhib 88*.
CCc1nc2sc3c(=O)n(N)cnc3c2c2c1COC(C)(C)C2 was read as Measles CPE 9.
C(=N\n1cnnc1)/c1ccc(N2CCOCC2)s1 was read as CYP2C9 act 0.8, CYP2C19 inh 60*, Measles CPE 25, CYP2C19 activ 0.4 and CYP2C9 inhib 19.
Screening O=C(CNS(=O)(=O)c1ccccc1)Nc1ccc(C(F)(F)F)cc1 returned CYP2C9 act 0.7, CYP2C19 inh 51*, Measles CPE 7, CYP2C19 activ 0.5 and CYP2C9 inhib 30.
